Assay results: PubChem BioAssay (Tox21)
Values joined by “and” are separate entries in the source; they are usually repeats but may differ in a detail not shown here. Identical values can stand only once. Inconclusive results are not listed. A call without a number means that no potency is given here. Active and inactive are the calls of the source. Unless noted, calls follow the shape of the dose curve; as a rule, active = well fitted curve in the direction sought with a large enough effect in the repeat runs; inconclusive = weak or mixed curves; inactive = no such curve, though single readings can be large; an effect the other way counts as inactive or inconclusive.

Legend:
[1] = qHTS assay to identify small molecule antagonists of the vitamin D receptor (VDR) signaling pathway - cell viability counter screen (AID 743225); also: nearly all actives have a fitted effect of over 50% in size; also: potency is read from the fitted curve at half-maximal effect
In short: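 HEK293T VDR-bla; cpd + 1a,25-(OH)2D3 3 nM final, 16 h 37C/5% CO2; B/G FRET substrate 2 h RT; then CellTiter-Glo 30 min RT, luminescence.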

[2] = qHTS assay to identify small molecule agonists of the endoplasmic reticulum stress response signaling pathway (AID 1159516; active = well fitted activation curve with a large enough effect in the signal ratio in the repeat runs, not every such curve was filed as active; the % refers to the signal ratio; also: potency is read from the fitted curve at half-maximal effect)
In short: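 Read-out is beta-lactamase cleavage of a FRET substrate (405 nm excitation; 460 and 530 nm emissions) in ESRE-bla HeLa cells after a 5 hr compound exposure at 37 C. Substrate incubation ran 2 hr at room temperature.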

[3] = qHTS assay to identify small molecule antagonists of the retinoid-related orphan receptor gamma (ROR-gamma) signaling pathway - cell viability counter screen (AID 1159520); also: nearly all actives have a fitted effect of over 50% in size; also: potency is read from the fitted curve at half-maximal effect
In short: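 Cytotoxicity was read from cellular ATP (CellTiter-Glo luminescence) after 16 hr at 37 C with 1 uM doxycycline induction. The inducer was added 2 hr after compound transfer to Tet-on ROR gamma CHO cells.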

[4] = biological target: Nuclear receptor ROR-gamma (Homo sapiens) (UniProt P51449); test: qHTS assay to identify small molecule antagonists of the retinoid-related orphan receptor gamma (ROR-gamma) signaling pathway (AID 1159521; also: nearly all actives have a fitted effect of over 50% in size; also: potency is read from the fitted curve at half-maximal effect)
In short: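 Cells were plated, rested 4 h at 37 C, exposed to compounds for 2 h, then given 1 uM final doxycycline hyclate to induce RORγ expression. After 16 h, ONE-Glo luminescence from the ROR response element reporter was measured.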

[5] = qHTS assay to identify small molecule agonists of the AP-1 signaling pathway - cell viability counter screen (AID 1159525; calls by dose curve; also: nearly all actives have a fitted effect of over 55% in size; also: potency is read from the fitted curve at half-maximal effect)
In short: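 Luminescent ATP readout (Cell Titer Glo, 30 min RT), normalised to DMSO and tetra n-octyl ammonium bromide controls. Cells were ME-180 AP-1-bla in 0.5% dialyzed FBS Opti-MEM, with a 5 h, 37 °C compound exposure.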

[6] = biological target: Retinoic acid receptor RXR-alpha (Homo sapiens) (UniProt P19793); test: qHTS assay to identify small molecule agonists of the RXR signaling pathway (AID 1159527; calls by dose curve; also: nearly all actives have a fitted effect of over 35% in size)
In short: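 Cells plated at 2,000/well, rested 5 hr at 37 C, pin-dosed with DMSO compound solutions, incubated 16 hr, then loaded with B/G FRET substrate for 2 hr at RT before dual-emission fluorescence reading.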

[7] = qHTS assay to identify small molecule agonists of the RXR signaling pathway - cell viability counter screen (AID 1159529); also: nearly all actives have a fitted effect of over 50% in size; also: potency is read from the fitted curve at half-maximal effect
In short: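 Steps: seed RXR-alpha-UAS-bla HEK 293T cells in assay medium containing 2% charcoal-stripped FBS; incubate 5 hr; add compounds in DMSO; incubate 16 hr at 37 C; after the bla read, add CellTiter-Glo and read luminescence at 30 min.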

[8] = qHTS assay to identify small molecule antagonists of the retinoid acid receptor (RAR) signaling pathway - cell viability counter screen (AID 1159551); also: nearly all actives have a fitted effect of over 35% in size; also: potency is read from the fitted curve at half-maximal effect
In short: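 Luminescent ATP quantitation (CellTiter-Glo) gave cell viability in C3RL4 cells exposed to test chemicals for 6 h at 37 C alongside 1 uM final retinol.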

[9] = qHTS assay to identify small molecule agonists of the endoplasmic reticulum stress response signaling pathway - cell viability counter screen (AID 1159517; calls by dose curve; also: nearly all actives have a fitted effect of over 50% in size; also: potency is read from the fitted curve at half-maximal effect)
In short: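 HeLa cells carrying an ESRE-driven beta-lactamase reporter receive compound for 5 hr at 37 C. Cell viability is then gauged with CellTiter-Glo by luminescence, 30 min at room temperature.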

[10] = qHTS assay to identify small molecule agonists of the AP-1 signaling pathway (AID 1159526; calls by dose curve)

Sequence of Retinoic acid receptor RXR-alpha (Homo sapiens) (P19793 whole entry, looked up): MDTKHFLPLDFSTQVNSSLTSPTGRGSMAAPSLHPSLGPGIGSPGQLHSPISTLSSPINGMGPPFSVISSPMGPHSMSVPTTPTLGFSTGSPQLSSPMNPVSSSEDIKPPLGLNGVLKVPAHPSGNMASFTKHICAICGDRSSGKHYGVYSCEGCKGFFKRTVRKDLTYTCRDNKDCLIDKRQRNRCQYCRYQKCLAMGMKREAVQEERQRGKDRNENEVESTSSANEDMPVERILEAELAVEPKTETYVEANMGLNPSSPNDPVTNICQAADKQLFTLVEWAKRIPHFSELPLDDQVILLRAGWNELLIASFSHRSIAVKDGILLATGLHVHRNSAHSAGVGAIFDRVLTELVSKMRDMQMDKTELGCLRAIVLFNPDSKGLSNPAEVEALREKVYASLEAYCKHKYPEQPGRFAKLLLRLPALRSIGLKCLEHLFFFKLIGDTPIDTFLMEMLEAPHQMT

Row | SMILES | Potency [1] | Potency [2] | Potency [3] | Potency [4] | Potency [5] | Potency [6] | Potency [7] | Potency [8] | Potency [9] | Potency [10]
1 | O=C1OC(=O)c2cccc3cccc1c23 | inactive | inactive | inactive | inactive | inactive | inactive | inactive | inactive |  | 
2 | SCCCCCCCCS | inactive |  | inactive | inactive | inactive | inactive | inactive | inactive | 34.7 µM (active) | inactive
3 | Oc1ccc(-c2ccc(O)cc2)cc1 | inactive | inactive | inactive | inactive | inactive |  | inactive |  |  | inactive
4 | c1ccc(Nc2cccc3ccccc23)cc1 | inactive | inactive |  | inactive | 31.3 µM (active) and 49 µM (active) | inactive | 24.9 µM (active) |  |  | 
5 | CN1CCN(C2Cc3ccccc3Sc3ccc(Cl)cc32)CC1 (stereo unspecified) |  | inactive |  | 26.6 µM (active) |  |  | 23.9 µM (active) |  |  | 
6 | COC(=O)C1=C(C)NC(C)=C(C(=O)OCCCN2CCC(c3ccccc3)(c3ccccc3)CC2)C1c1cccc([N+](=O)[O-])c1 (stereo unspecified) | 23.9 µM (active) | inactive |  | 23.7 µM (active) | inactive |  |  | inactive |  | 
7 | O[C@@H](c1cc(C(F)(F)F)nc2c(C(F)(F)F)cccc12)[C@H]1CCCCN1 | 19 µM (active) | inactive |  |  | inactive |  |  |  |  | 
8 | CCOC(=O)C1=C(C)NC(C)=C(C(=O)OCC)C1c1ccccc1/C=C/C(=O)OC(C)(C)C |  | 19 µM (active) | 29.8 µM (active) |  | 26.8 µM (active) | inactive |  | inactive |  | 
9 | O=C(Oc1ccccc1)c1cccc(C(=O)Oc2ccccc2)c1 |  | inactive | inactive | inactive | inactive |  |  | inactive |  | 
10 | Cc1cccc(Br)c1 | inactive | inactive | inactive |  |  |  | 55.3 µM (active) | inactive |  | 
11 | C=CC(=O)OCCOCC(CC)(COCCOC(=O)C=C)COCCOC(=O)C=C | 64.3 µM (active) | inactive | 11.3 µM (active) |  |  |  |  |  |  | 
12 | CC(C)c1ccc(O)c(C(C)C)c1 |  | inactive |  | inactive |  |  | 38.9 µM (active) |  |  | 
13 | COC(=O)CC#N | inactive | inactive | inactive |  | inactive | inactive |  | inactive |  | inactive
14 | S=P(N1CC1)(N1CC1)N1CC1 |  | inactive | inactive |  |  |  |  | inactive |  | 
15 | CC(C)(c1cc(Br)c(OCCO)c(Br)c1)c1cc(Br)c(OCCO)c(Br)c1 |  | inactive | 47.5 µM (active) |  |  |  | 42.7 µM (active) | inactive |  | 
16 | O=Cc1ccc(F)cc1 | inactive | inactive | inactive | inactive | inactive |  |  | inactive |  | inactive
17 | Cc1ccc(N)cc1O |  | inactive | inactive | inactive | 38.9 µM (active) |  |  | inactive |  | 

Row | SMILES | Potency [1] | Potency [2] | Potency [3] | Potency [4] | Potency [5] | Potency [6] | Potency [7] | Potency [8] | Potency [9] | Potency [10]
18 | C=C(C)C(=O)OCCC[Si](Cl)(Cl)Cl | inactive |  | inactive | inactive | inactive | inactive | inactive | inactive | inactive | inactive
19 | COCC(=O)O[C@]1(CCN(C)CCCc2nc3ccccc3[nH]2)CCc2cc(F)ccc2[C@@H]1C(C)C | 21.3 µM (active) | inactive | 29.8 µM (active) | 26.6 µM (active) | inactive |  | 15.1 µM (active) |  |  | 
20 | CCCCCCOc1ccc(O)cc1 | inactive | inactive | inactive | inactive |  |  |  | inactive |  | 
21 | C[C@@H]1CC[C@H]2C(C)(C)[C@H]3C[C@@]12CC[C@@]3(C)O | inactive | inactive |  | inactive | inactive | inactive |  |  |  | 
22 | CC(O)C#CC(C)O (stereo unspecified) |  | inactive | 27 µM (active) | 19.1 µM (active) |  |  | 43.2 µM (active) |  |  | 
23 | O=C1c2c(O)ccc(O)c2C(=O)c2c(NCCNCCO)ccc(NCCNCCO)c21 |  |  | 23.7 µM (active) | inactive |  |  |  |  | inactive | 
24 | CCN(CC)CCOc1ccc(C(O)(Cc2ccc(Cl)cc2)c2ccc(C)cc2)cc1 (stereo unspecified) | 23.9 µM (active) | inactive |  | 29.8 µM (active) |  |  | 21.3 µM (active) |  |  | 
25 | Nc1ncnc2c1ncn2[C@@H]1O[C@H](COP(=O)(O)O)[C@@H](O)[C@H]1O | 10.7 µM (active) | inactive | inactive | inactive | inactive | inactive |  |  |  | 
26 | CCc1cccc(C)c1 | inactive |  | inactive | inactive | inactive | inactive | inactive |  | inactive | 
27 | CCC1(c2cnc[nH]2)Cc2ccccc2C1 | inactive |  | inactive | inactive | inactive | inactive | inactive | inactive | inactive | 
28 | O=C1NCN(c2ccccc2)C12CCN(CCCC(c1ccc(F)cc1)c1ccc(F)cc1)CC2 |  |  | 33.5 µM (active) | 26.6 µM (active) | 21.3 µM (active) |  | 21.3 µM (active) |  | 23.9 µM (active) | 
29 | CCCCCCOc1cc(C)c(O)c(C)c1C | 35.1 µM (active) |  | 61.9 µM (active) | 49.2 µM (active) | 44.2 µM (active) |  | 35.1 µM (active) |  | 55.6 µM (active) | 
30 | CCCCCCCC/C=C\CCCCCCCC(=O)OCCOC(=O)CCCCCCC/C=C\CCCCCCCC | inactive |  | inactive | inactive | inactive | inactive |  | inactive | inactive | inactive
31 | CSc1c(Cl)c(Cl)c(Cl)c(Cl)c1Cl | inactive |  | inactive | inactive |  |  | 43.4 µM (active) | inactive | 54.6 µM (active) | 
32 | CC(COC(=O)c1ccccc1)OC(=O)c1ccccc1 (stereo unspecified) | inactive |  | inactive | inactive | inactive | inactive | inactive | inactive | inactive | inactive
33 | CCN=C1C=CC(=C(c2ccc(N(CC)CC)cc2)c2ccc(N(CC)CC)cc2)c2ccccc21 | 19.4 µM (active) |  | 6.82 µM (active) | 2.71 µM (active) | 38.7 µM (active) |  | 15.4 µM (active) | 24.2 µM (active) | 38.7 µM (active) | 
